# Counter-ions that a name gives are not always drawn. Like-named read-outs stand apart in the source and are kept apart here. Screen size: about 5,300 compounds; about 130 (2.5%) showed an effect of 50% or more. Shown is part of a subset that was picked to be rich in strong results.
# Tested on: M. mycetomatis strain mm55
# Settings: primary screen, metabolic activity vs growth control, 96 h, 2 µM, inhibitor
SMILES,% viability [%],% viability (Madurella mycetomatis metabolic activity at 2µM (%)) [%]
"Cc1ccc(Cl)c(OCC(O)CNC(C)C)c1 (stereo not drawn) [ONC0003711, 12chloro5methylphenoxy3isopropylamino2propanol]",103,–
"O=C1c2ccccc2-c2c(NCCc3ccccc3)c(=O)[nH]c3cccc1c23 [ONC0001816, brd7389]",84.69,–
"N[C@H](Cc1ccccc1)C(=O)O [ONC0002457, dphenylalanine]",101.3,–
"[N-]=[N+]=N[C@]1(CO)O[C@@H](n2ccc(N)nc2=O)[C@@H](O)[C@@H]1O [ONC0000950, ro9187]",66.7,–
"CSCC[C@H](N)C(=O)O [ONC0005517, lmethionine]",–,102.8
"O=C1CCCCCCCCCCCCCCO1 [ONC0002133, oxacyclohexadecan2one]",71.7,–
"C=C[C@H]1C[N@@]2CC[C@H]1C[C@@H]2[C@@H](O)c1ccnc2ccc(OC)cc12 [ONC0003347, quinidine gluconate]",101.1,–
"CN(C)C/C=C/C(=O)Nc1cccc(C(=O)Nc2cccc(Nc3ncc(Cl)c(-c4c[nH]c5ccccc45)n3)c2)c1 [ONC0002061, thz2]",66.57,–
"CC1(C)[C@@H]2C[C@@H](O)[C@@](C)(O)[C@H]1C2 [ONC0002949, 266trimethylbicyclo311heptane23diol]",64.26,–
"CC(C)(C)c1cc(C=C(C#N)C#N)cc(C(C)(C)C)c1O [ONC0004560, tyrphostin 9 sf 6847]",1.693,–
"CC(C)[C@@H]1CC[C@@H](C)C[C@H]1O [ONC0003141, levomenthol]",69.71,–
"c1ccc(-c2ncc(CN3CCN(c4ncccn4)CC3)[nH]2)cc1 [ONC0000007, ngd941]",130.5,–
Clc1ccc(COC(Cn2ccnc2)c2ccc(Cl)cc2Cl)c(Cl)c1 (stereo not drawn) [Miconazole nitrate],2.05,–
"CCCCCCCCCCCCCCOC(=O)c1cccnc1 [ONC0003671, tetradecyl nicotinate]",79.3,–
"CNCC(O)c1ccc(O)cc1 (stereo not drawn) [ONC0005413, oxedrine]",69.09,–
"COc1cc2c(Nc3ccc(Br)cc3F)ncnc2cc1OCC1CCN(C)CC1 [ONC0004515, vandetanib zd6474]",76.73,–
"Cc1ncc(C[n+]2csc(CCO[P@](=O)(O)OP(=O)(O)O)c2C)c(N)n1 [ONC0002796, thiamine pyrophosphate chloride]",94.34,–
C[C@@H](c1nc(-c2ccc(C#N)cc2)cs1)[C@](O)(Cn1cncn1)c1cc(F)ccc1F [Isavuconazole],3.591,–
"CO[C@H]1/C=C/O[C@@]2(C)Oc3c(C)c(O)c4c(O)c(c(/C=N/N5CCN(C)CC5)c(O)c4c3C2=O)NC(=O)/C(C)=C\C=C\[C@H](C)[C@H](O)[C@@H](C)[C@@H](O)[C@@H](C)[C@H](OC(C)=O)[C@@H]1C [ONC0003357, rifampin]",107.5,–

SMILES,% viability [%],% viability (Madurella mycetomatis metabolic activity at 2µM (%)) [%]
"CN1CCCC1c1cccnc1 (stereo not shown) [ONC0005499, nicotine bitartrate]",91,–
N#C/C(=C1/SC[C@@H](c2ccc(Cl)cc2Cl)S1)n1ccnc1 [Luliconazole],0.7126,–
"CC(=O)O[C@@H]1CC[C@@]2(C)C(CC[C@]3(C)C2C(=O)C=C2[C@@H]4[C@@H](C)[C@H](C)CC[C@]4(C)CC[C@]23C)[C@@]1(C)C(=O)O (stereo partly drawn) [ONC0003387, acetyl11ketobetaboswellicacid]",70.79,–
Clc1ccc(C(Cn2ccnc2)OCc2ccsc2Cl)c(Cl)c1 (stereo not drawn) [Tioconazole],3.335,–
"Cn1c(Nc2ccc(C(F)(F)F)cc2)nc2cc(Oc3ccnc(-c4ncc(C(F)(F)F)[nH]4)c3)ccc21 [ONC0005005, raf265 chir265]",41.37,–
"C=C[C@H]1C[N@@]2CC[C@H]1C[C@H]2[C@H](O)c1ccnc2ccc(OC)cc12 [ONC0003402, quinine]",78.04,–
"CCNC(=O)N1CCN(CCCC(c2ccc(F)cc2)c2ccc(F)cc2)CC1 [ONC0003498, amperozidehcl]",32.95,–
"C[S+]([O-])c1ccc(-c2nc(-c3ccncc3)c(-c3ccc(F)cc3)[nH]2)cc1 (stereo not shown) [ONC0000881, sb203580]",87.12,–
"Cc1cc(C(=O)Nc2nc3cccc(Cl)c3n2[C@@H]2CCCCN(C(=O)/C=C/CN(C)C)C2)ccn1 [ONC0001107, nazartinib]",39.34,–
"O=S(=O)(NCCCCCCc1ccccc1)c1cccc2c(Cl)cccc12 [ONC0002705, sc9]",87.04,–
"CCCCCCCC/C=C/C(=O)O [ONC0003676, trans2undecenoic acid]",70.7,–
"CC(C)C[C@@H](N)C(=O)N[C@H]1C(=O)N[C@@H](CC(N)=O)C(=O)N[C@H]2C(=O)N[C@H]3C(=O)N[C@H](C(=O)N[C@H](C(=O)O)c4cc(O)cc(O)c4-c4cc3ccc4O)[C@H](O)c3ccc(c(Cl)c3)Oc3cc2cc(c3O[C@@H]2O[C@H](CO)[C@@H](O)[C@H](O)[C@H]2O[C@H]2C[C@](C)(N)[C@H](O)[C@H](C)O2)Oc2ccc(cc2Cl)[C@H]1O [ONC0002123, norvancomycin hydrochloride]",86.02,–
"Cc1nnc(C(C)C)n1[C@@H]1C[C@H]2CC[C@@H](C1)N2CC[C@H](NC(=O)C1CCC(F)(F)CC1)c1ccccc1 [ONC0004641, maraviroc]",78.39,–
"CCC(O)(CC(N)=O)c1ccccc1 (stereo not shown) [ONC0003599, 3hydroxy3phenylpentanamide]",105.2,–
"C=C1c2cccc(O)c2C(=O)C2C(=O)[C@]3(O)C(=O)C(C(N)=O)C(=O)[C@@H](N(C)C)[C@@H]3[C@@H](O)[C@H]12 (stereo partly shown) [ONC0000687, methacycline hydrochloride]",124.6,–
"CCOc1cccc(NC(=O)c2ccc(N3CCCC3)c(C(F)(F)F)c2)c1 [ONC0001854, epptb]",85.67,–
"CCCCCC(O)c1cccc(OCc2ccc3ccccc3n2)c1 (stereo not shown) [ONC0005481, rev5901 l655238]",92.78,–
"O=C(O)C=C1NN(Cc2nc3cc(C(F)(F)F)ccc3s2)C(=O)c2ccccc21 [ONC0005526, zopolrestat]",123.5,–

# Source: publication PMC12670160, “A drug-repurposing screen of FDA- and EMA-approved drugs identifies two NF-κB inhibitors active against eumycetoma” (Journal of Antimicrobial Chemotherapy, 2025)
